Test results published in PubChem BioAssay.
Where “and” joins values, the source holds several entries; their conditions need not be identical. Identical values can stand only once. Calls of active or inactive are those of the source. Unless noted, how the calls were made is not given here.

Columns and labels:
[1] = Wnt pathway potentiators raising nuclear beta-catenin – imaging, WNT3A-conditioned medium, mouse C2C12, NPC library, primary screen (AID 1117326; in the data active means nuclear beta-catenin stimulation mostly above about 4.2%, no sharp cut-off; inactive means mostly below about 10%; further: reference of the scale not given here); conditions: stronger effect = higher value
[2] = stimulators of insulin release from INS-1E, primary screen, cell-based, 5 mM glucose, NPC library (AID 1117329;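 active means compound raises insulin release from rat beta cells at 5 mM glucose, no numeric limit stated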; further: reference of the scale not given here); conditions: rat INS-1E insulin secretion, at 10 µM, stronger effect = higher value
[3] = growth inhibition of GSK3B-pretreated HCT116 cells – cell-based, CellTiter-Glo, 0.2 to 20 µM (AID 1117336;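 active means compounds lowering colon cancer cell viability after pretreatment blocking the GSK3B kinase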); conditions: HCT116 viability after GSK3B inhibitor, at 20 µM, stronger effect = higher value
[4] = inhibition of endothelial tube formation, primary screen, imaging, VEGF stimulated, CD31 staining, tube area, NPC library (AID 1117340;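 active means compound that reduces growth-factor-driven endothelial tube area in a mixed cell culture, no cutoff stated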); conditions: VEGF-stimulated ADSC/ECFC co-culture, at 10 µM, stronger effect = higher value
[5] = GLP1 release stimulators, primary, NCI-H716, NPC library (AID 1117341;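 active means compound raises GLP1 secretion from the human gut endocrine cells, with no numeric limit stated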; further: reference of the scale not given here); conditions: NCI-H716 cells, at 10 µM, stronger effect = higher value
[6] = HCT116 colon cancer cell growth inhibition, primary screen, CellTiter-Glo luminescence, NPC library (AID 1117342;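 active means compounds that lower survival of HCT116 colon cancer cells in the luminescence readout, no numeric limit stated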); conditions: at 20 µM (top of the series)
[7] = reduced SW480 viability measured with CellTiter-Glo, NPC library, primary (AID 1117343;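 active means compounds that lower viability of the colon cancer cells in the luminescence readout, with no numeric limit stated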); conditions: CellTiter-Glo luminescence; at 20 µM (top of the series)
[8] = NPC library primary testing for decreased DLD-1 cell viability via CellTiter-Glo (AID 1117346;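 active means compounds that lower survival of DLD-1 colon cancer cells in the luminescence readout, no cutoff given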); conditions: DLD-1 viability, CellTiter-Glo luminescence; at 20 µM (top of the series)
[9] = system: Aerobactin synthetase IucA (Klebsiella pneumoniae, hypervirulent); test: biochemical IucA inhibition screen of LOPAC library by absorbance (AID 1346212); conditions: IucA enzyme assay, absorbance (OD) readout; stronger effect = lower value;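 tested at 8 µM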;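 further: 100% = no compound wells and 0% = no enzyme wells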
[10] = viability loss with induced miR-34 in A549 – imaging, A549 dox-inducible miR-34, nuclei and caspase counts, primary screen (AID 1347080;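 active means compounds whose cell count with miR-34 switched on is under 0.7 times the count with it off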); conditions: A549 miR-34 inducible, Hoechst nuclei count, 48 h
[11] = galactose survival enhancers in mitochondrial complex I cybrids – cell-based, galactose medium, ATP luminescence, primary screen (AID 1645843;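 active means z-score of at least 1.8 in each of two replicates, scored against plate mean and spread of sample wells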;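 further: positive z means more ATP and so rescue of galactose-driven cybrid death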); conditions: complex I mutant cybrid cells, 72 h, stronger effect = higher value
[12] = compounds altering circadian rhythm period length – cell-based, LOPAC library, luminescence reporter (AID 2774); conditions: circadian reporter cells, at 7 µM, actives lie on both sides;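 further: values are relative to mean of DMSO wells on each plate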
[13] = compounds altering viability of human ES cells (AID 493140); conditions: human embryonic stem cell survival screen; stronger effect = higher value;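 further: cells exposed to compounds for four days before counting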
[14] = P. berghei load reduction in hepatocytes – cell-based, HepG2, luciferase luminescence, HepG2 viability, primary screen (AID 624349; in the data active means parasite load remaining mostly below about 12%, no sharp cut-off; inactive means mostly above about 10%;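 further: 100% = mean of DMSO negative control wells on the same plate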); conditions: P. berghei liver stage in HepG2, luciferase luminescence, concentration not given here; parasite load remaining: stronger effect = lower value; viability: measured here: HepG2 viability without parasites
[15] = system: Hepatitis C virus NS3 helicase; test: blockers of NS3h binding to ssDNA – biochemical, fluorescence polarization, LOPAC1280 library, primary screen (AID 687035; in the data active means inhibition above about 37%); conditions: Purified HCV NS3 helicase, Cy5-dT15 ssDNA binding fluorescence polarization; stronger effect = higher value; concentration not given here
[16] = MELAS cybrid and Rieske KO viability enhancers – cell-based, MELAS cybrids, Rieske KO mouse fibroblasts, CellTiter-Glo, primary screen (AID 1508586;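 active means mean z-score across replicates of 1.96 or higher in either the MELAS or the Rieske mutant cell line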;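 further: z relative to plate mean and SD of compound and empty wells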); conditions: low glucose
[17] = target: NAD(+) hydrolase SARM1 (Homo sapiens) (UniProt Q6SZW1); test: blocking NAD cleavage by SARM1 SAM-TIR – cell lysate, NAD-Glo luminescence (AID 1508614;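 active means compound whose remaining NAD level is above about 45 nM, limit read from the data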); conditions: SAM-TIR HEK293T lysate NADase, at 1 µM, stronger effect = higher value
[18] = measured here: relative caspase fold change +Dox/-Dox
[19] = measured here: total cells with miR-34 induction, stronger effect = lower value
[20] = measured here: total cells without miR-34 induction
[21] = MELAS cybrid survival, CellTiter-Glo 48 h, stronger effect = higher value
[22] = Rieske KO mouse fibroblast survival, CellTiter-Glo 72 h

Sequence of NAD(+) hydrolase SARM1 (Homo sapiens) (Q6SZW1 whole entry, looked up): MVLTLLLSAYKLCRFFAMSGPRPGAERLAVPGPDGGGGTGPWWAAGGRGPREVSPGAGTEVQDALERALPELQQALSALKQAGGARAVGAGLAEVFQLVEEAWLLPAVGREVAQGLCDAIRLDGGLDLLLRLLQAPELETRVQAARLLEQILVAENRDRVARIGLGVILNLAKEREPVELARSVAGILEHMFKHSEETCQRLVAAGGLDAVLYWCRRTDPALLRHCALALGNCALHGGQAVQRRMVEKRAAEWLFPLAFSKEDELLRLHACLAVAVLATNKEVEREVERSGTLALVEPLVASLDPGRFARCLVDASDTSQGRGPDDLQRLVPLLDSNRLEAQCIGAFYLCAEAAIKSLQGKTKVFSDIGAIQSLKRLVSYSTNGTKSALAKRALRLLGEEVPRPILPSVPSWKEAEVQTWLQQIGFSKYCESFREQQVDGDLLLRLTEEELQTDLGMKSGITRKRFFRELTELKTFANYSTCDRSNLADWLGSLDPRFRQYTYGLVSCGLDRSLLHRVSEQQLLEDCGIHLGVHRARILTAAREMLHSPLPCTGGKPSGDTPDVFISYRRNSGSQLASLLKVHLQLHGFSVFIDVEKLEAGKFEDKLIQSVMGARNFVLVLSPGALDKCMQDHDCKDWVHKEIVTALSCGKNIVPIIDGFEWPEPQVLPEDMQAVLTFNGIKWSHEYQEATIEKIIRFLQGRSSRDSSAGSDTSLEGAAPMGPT

C=CCN1C[C@H](C)N([C@H](c2ccc(C(=O)N(CC)CC)cc2)c2cccc(OC)c2)C[C@H]1C
1.05: fold change [10, 18]
8480: cell count [10, 19]
inactive: nuclear beta-catenin stimulation ([1]; at 10 µM) 1.7% | insulin secretion stimulation [2] -1.1% | viability decrease [3] 4.6% | tube area decrease [4] 3.8% | GLP1 secretion stimulation [5] 5.2% | inhibition of viability [6] 35% | viability decrease (inhibition) [7] 6% | viability decrease (inhibition) [8] 23.5% | remaining activity [9] 109% | fold change ([10]; stronger effect = lower value, cell number ratio, induced over uninduced) 0.944 | z-score [11] 0.105
8990: cell count [10, 20]
-0.7%: nuclear beta-catenin stimulation ([1]; stimulation, at 2 µM)

Fc1ccc(C(OCCN2CCN(CCCc3ccccc3)CC2)c2ccc(F)cc2)cc1
inactive: period change [12] -0.11 h | survival [13] 2.08 | parasite load remaining [14] 40.3% and 56% | inhibition [15] -2% | nuclear beta-catenin stimulation ([1]; at 10 µM) 21.5% | insulin secretion stimulation [2] 4.65% | tube area decrease [4] 30.2% | GLP1 secretion stimulation [5] 7.4% | remaining activity [9] 111% | fold change ([10]; stronger effect = lower value) 1.71 and 1.06 and 1.14 | z-score [16, 21] -0.775 | z-score [11] -1.03 and -1.23
1020 and 3730 and 1770: cell count [10, 20]
0.907 and 1.17 and 0.595: fold change [10, 18]
-0.6%: nuclear beta-catenin stimulation ([1]; stimulation, at 2 µM)
1750 and 3970 and 2030: cell count [10, 19]
74.4% and 71%: viability [14]
active: viability decrease [3] 118% | inhibition of viability [6] 124% | viability decrease (inhibition) [7] 159% | viability decrease (inhibition) [8] 102%
0.399: z-score [16, 22]

Cc1nnc2n1-c1sc(CCC(=O)N3CCOCC3)cc1C(c1ccccc1Cl)=NC2
inactive: nuclear beta-catenin stimulation ([1]; at 10 µM) 0.3% | insulin secretion stimulation [2] 3.7% | viability decrease [3] 11.7% | tube area decrease [4] 1.8% | GLP1 secretion stimulation [5] 0.4% | inhibition of viability [6] 13.6% | viability decrease (inhibition) [7] -4.5% | viability decrease (inhibition) [8] -5.7% | fold change ([10]; stronger effect = lower value) 1.01 | z-score [11] -0.365
0.912: fold change [10, 18]
9280: cell count [10, 19]
-0.9%: nuclear beta-catenin stimulation ([1]; stimulation, at 2 µM)
9210: cell count [10, 20]

N#CC(C#N)=Cc1ccc(O)c(O)c1
1.77 and 0.329 and 1.5: fold change [10, 18]
-0.257: z-score [16, 22]
8760 and 8720 and 10100: cell count [10, 20]
3.3%: nuclear beta-catenin stimulation ([1]; stimulation, at 2 µM)
8900 and 8210 and 9690: cell count [10, 19]
active: viability decrease [3] 86.7% | inhibition of viability [6] 55.1% | viability decrease (inhibition) [7] 62.8%
inactive: period change [12] -0.18 h | survival [13] 57.1 | inhibition [15] 0% | nuclear beta-catenin stimulation ([1]; at 10 µM) 3.9% | insulin secretion stimulation [2] 0.65% | tube area decrease [4] 17.4% | GLP1 secretion stimulation [5] -2.9% | viability decrease (inhibition) [8] 48.5% | remaining activity [9] 120% | fold change ([10]; stronger effect = lower value) 1.02 and 0.942 and 0.96 | z-score [16, 21] -0.508 | z-score [11] -0.735 and -0.66

NCC1(CC(=O)O)CCCCC1
inactive: period change [12] -0.07 h | survival [13] 2.25 | parasite load remaining [14] 131% and 58.8% | inhibition [15] -6% | nuclear beta-catenin stimulation ([1]; at 10 µM) 1% | insulin secretion stimulation [2] -1.1% | viability decrease [3] -8.75% | tube area decrease [4] 20.1% | GLP1 secretion stimulation [5] -1.7% | inhibition of viability [6] -3.4% | viability decrease (inhibition) [7] -3.2% | viability decrease (inhibition) [8] -8.35% | remaining activity [9] 98.6% | z-score [16, 21] 0.467 and -0.335 | remaining NAD [17] 10 nM | z-score [11] 0.26 and 0.88
103% and 169%: viability [14]
2.1%: nuclear beta-catenin stimulation ([1]; stimulation, at 2 µM)
-0.399 and 0.119: z-score [16, 22]
